In PubChem BioAssay AID652126 (The Scripps Research Institute Molecular Screening Center, 2013):
The whole screen tested about 370,000 compounds, of which about 3,700 (1%) were called active.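 How the source made its calls: active means activation above the mean over all tested compounds plus 3 SD (cut at about 0.9% in these data); inactive means the rest.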 Only a selection was taken, and actives are over-represented in it overall.

system: Nuclear hormone receptor DAF-12 (Strongyloides stercoralis); experiment: ssDAF-12 driven luciferase reporter activation – cell-based, luminescence, HEK293, GRIP1 co-expression, lit1-tk-luc, primary screen (AID 652126); settings: HEK293 ssDAF-12/GRIP1 lit1-tk-luc reporter, at 6.8 µM, active compounds read high, % of 3 µM dafachronic acid response;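 further: 0% = DMSO-only wells and 100% = 3 µM delta7-dafachronic acid wells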

SMILES | activation
Cc1cccc(NC(=O)C[C@H]2CC[C@H]3[C@@H](COc4ccc(NC(=O)Nc5ccccc5)cc4C(=O)N3C)O2)c1 | -1.84% (inactive)
CC(NC(=O)COC(=O)c1ccc2ccccc2n1)c1ccccc1 (centres undefined) | -0.49% (inactive)
COC(=O)[C@]12C[C@H](CC(=O)NCc3cccs3)C(=O)N(CCc3ccc(OC)c(OC)c3)C1=C[C@H](C(C)C)O[C@@H]2C1CC1 | -0.56% (inactive)
Cc1c(C)c(C)c(S(=O)(=O)NCCc2ccccn2)c(C)c1C | 0.14% (inactive)
COc1ccc(C(=O)OCCN(C)C2CN(Cc3cn(Cc4cccc(C)c4)nn3)S(=O)(=O)C2)cc1OC (centres undefined) | -0.78% (inactive)
COc1ccc(-n2c(SCC(=O)Nc3ccc4cn[nH]c4c3)nnc2-c2cccnc2)cc1 | -1.16% (inactive)
CCCNC(=O)Nc1ccc2c(c1)C(=O)N(C)[C@H]1CC[C@H](CC(=O)NCC3CCCCC3)O[C@@H]1CO2 | -1.84% (inactive)
COc1cccc(NC(=O)Nc2ccc(F)cc2)c1 | 1.74% (active)
COc1ccc(Br)cc1CN1CCN(C(=O)c2cccc(OC)c2OC)CC1 | -0.37% (inactive)
CC1CCCCC1NC(=O)c1cc(=O)[nH]c2ccccc12 (centres undefined) | -0.66% (inactive)
O=C(NCc1ccco1)C1CCCN(S(=O)(=O)c2ccc(Cl)s2)C1 (centres undefined) | 0% (inactive)
CC(C)(C)NC(=O)Cn1cnc2cc([N+](=O)[O-])ccc2c1=O | -1.52% (inactive)
CS(=O)(=O)c1ccccc1C(=O)Nc1ccc2sccc2c1 | -1.02% (inactive)
NC(c1csc(NC(=O)Nc2cccc(C(F)(F)F)c2)n1)C1CCCCC1 (centres undefined) | -0.46% (inactive)
Cc1ccc(NC(=O)c2cc([N+](=O)[O-])ccc2Cl)c(O)c1 | 1.5% (active)
CCS(=O)(=O)N1Cc2ccccc2CC1C(=O)Nc1nc2ccc(F)cc2s1 (centres undefined) | 0.55% (inactive)
Fc1ccc2nc(Nc3nc4c(s3)CCCC4)sc2c1 | 1.92% (active)
O=S1(=O)c2ccc(Br)cc2OC[C@@H](Cc2ccccc2)N1Cc1cn(Cc2ccco2)nn1 | -1.35% (inactive)
COc1cccc(N(CC(=O)NCCSc2ccccn2)S(C)(=O)=O)c1 | -1.16% (inactive)
C/C(=N\NC(=O)c1cccnc1)c1ccc(-n2ccnc2)cc1 | -1.15% (inactive)
CCN(CC)C(=O)CC[C@H]1CC[C@]2(CCCN(Cc3ccc(Cl)cc3)C2)O1 | -0.21% (inactive)
COc1cccc(-c2nc3cc(C)ccc3o2)c1 | 2.34% (active)
C=CCN1C(=O)[C@H](CC(=O)NCCCN2CCCC2=O)[C@@]2(C(=O)OCC)CCCC=C12 | -0.32% (inactive)
O=C1CC[C@@H](COc2ccc3[nH]cc(-c4ccccc4)c3c2-c2ccccc2)N1 | -0.33% (inactive)
COc1ccc(O)c(C(=O)c2cnc3onc(C(C)C)c3c2)c1 | -0.89% (inactive)
O=C(c1ccncc1)N1CC[C@H]2[C@H](CCCN2Cc2ccc(F)cc2)C1 | -0.89% (inactive)
FC(F)(F)c1ccccc1Cc1c(-c2ccccc2)nc2c3ccccc3ccn12 | -0.19% (inactive)

SMILES | activation
COC(=O)c1sccc1N/N=C(\C)c1ccc(F)c(Cl)c1 | -1% (inactive)
Cc1ccsc1/C=N/NC(=O)Cc1cc(=O)[nH][nH]1 | 1.42% (active)
COc1ccc(C2CC(c3cccs3)=NN2c2nc(C)c(C(C)=O)s2)cc1OC (centres undefined) | -0.94% (inactive)
COc1ccc(CSc2nnc(SCC(=O)Nc3ccccc3C(F)(F)F)s2)cc1 | -1.22% (inactive)
Nn1c(SCC(=O)Nc2ccc(S(N)(=O)=O)cc2)nnc1-c1n[nH]c2c1CCC2 | -0.68% (inactive)
COc1ccc(-c2cc(C(=O)NC(Cc3c[nH]c4ccccc34)C(=O)O)c(C)o2)cc1OC (centres undefined) | 0.94% (active)
CC(C)c1cccc(-c2csc(C(O)c3ccccc3)n2)c1 (centres undefined) | -1.41% (inactive)
CCCN(c1ccc(C)cc1)c1nc(=O)c2cccnc2s1 | 1.12% (active)
Cc1ccc(S(=O)(=O)N2CCOCC2)cc1C(=O)OC1CCCCC1=O (centres undefined) | 1.21% (active)
O=c1onc(-c2cccs2)n1Cc1ccccc1 | -1.05% (inactive)
CCn1c2ccccc2c2cc(NC(=O)CSc3nnc(-c4ccccc4)n3-c3ccc(C)cc3)ccc21 | -1.2% (inactive)
CCCCNC(=O)C[C@H]1C[C@@]2(C(=O)OC)C(=C[C@H](COCc3ccccc3)O[C@@H]2C)N(Cc2ccc(Cl)cc2Cl)C1=O | -1.35% (inactive)
C[C@@H](NC(=O)c1ccccc1OCC(=O)Nc1ccc(I)cc1)C(=O)N(C)Cc1ccccc1 | -1.27% (inactive)
C=CCN1C(=O)[C@@H](CC(=O)N2CCN(C(=O)c3ccco3)CC2)[C@]2(C(=O)OC)CCCCC=C12 | -0.85% (inactive)
C=CCn1c(SCC(=O)NCC2CCCO2)nc2sc(C)c(C)c2c1=O (centres undefined) | 2.74% (active)
C=CCN1C(=O)[C@@H](CC(=O)NCC2CCCCC2)[C@]2(C(=O)OC)CCCCC=C12 | -1.59% (inactive)
Cc1nnsc1C(=O)NCc1c(F)cccc1Cl | -0.35% (inactive)
CCCCn1nc(C(=O)Nc2cccc(C(=O)NC3CC3)c2)c2ccccc2c1=O | -1.7% (inactive)
O=C(NCc1cccs1)C1CCCN(S(=O)(=O)c2ccc([N+](=O)[O-])cc2)C1 (centres undefined) | -1.79% (inactive)
CCn1c(SCC(C)=O)nc2sc3c(c2c1=O)CCCC3 | -2.16% (inactive)
COc1ccccc1C(=O)NCCC(=O)NC1=NCCS1 | -0.76% (inactive)
Cc1ccc(S(=O)(=O)N2[C@@H](c3cccc(Cl)c3)C(C(=O)O)=CC[C@H]2c2ccc(Cl)c(Cl)c2)cc1 | -1.12% (inactive)
Fc1ccc2nc(-c3ccccc3)nc(SCc3nnc(-c4ccccc4)o3)c2c1 | 1.48% (active)
O=C(Nc1ccccc1C(=O)N1CCOCC1)c1ccc(Cl)cc1 | -1.32% (inactive)
COc1ccc(C(=O)OCCN2CCN(C3CN(Cc4cn(Cc5ccccc5F)nn4)S(=O)(=O)C3)CC2)cc1OC (centres undefined) | -1.83% (inactive)
O=C(CSc1nc2ccccc2n1Cc1ccccc1)NNC(=S)Nc1ccccc1 | -1.45% (inactive)
Cc1c(C(C)c2ccccc2O)[nH]c2ccccc12 (centres undefined) | -0.11% (inactive)
